Screen size: about 310,000 compounds; about 2,600 (0.84%) were called active.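 The calls were made as follows: active = B-score over 3 SD under the library average, and starting fluorescence ratio not unusually high; inactive = the rest.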 Shown is part of a subset that was picked to be rich in actives.
Target: High affinity choline transporter 1 (Homo sapiens) (UniProt Q9GZV3)
Assay: inhibitors of human choline transporter CHT (AID 488975);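 as to B-score: choline stimulus applied at its EC90 after an EC20 pre-addition; B-score computed on integrated fluorescence ratio after choline addition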
Settings: CHT-expressing cells, membrane potential dye, choline response, at 10 µM; active compounds read low

High affinity choline transporter 1 (Homo sapiens), sequence (Q9GZV3 whole entry, looked up): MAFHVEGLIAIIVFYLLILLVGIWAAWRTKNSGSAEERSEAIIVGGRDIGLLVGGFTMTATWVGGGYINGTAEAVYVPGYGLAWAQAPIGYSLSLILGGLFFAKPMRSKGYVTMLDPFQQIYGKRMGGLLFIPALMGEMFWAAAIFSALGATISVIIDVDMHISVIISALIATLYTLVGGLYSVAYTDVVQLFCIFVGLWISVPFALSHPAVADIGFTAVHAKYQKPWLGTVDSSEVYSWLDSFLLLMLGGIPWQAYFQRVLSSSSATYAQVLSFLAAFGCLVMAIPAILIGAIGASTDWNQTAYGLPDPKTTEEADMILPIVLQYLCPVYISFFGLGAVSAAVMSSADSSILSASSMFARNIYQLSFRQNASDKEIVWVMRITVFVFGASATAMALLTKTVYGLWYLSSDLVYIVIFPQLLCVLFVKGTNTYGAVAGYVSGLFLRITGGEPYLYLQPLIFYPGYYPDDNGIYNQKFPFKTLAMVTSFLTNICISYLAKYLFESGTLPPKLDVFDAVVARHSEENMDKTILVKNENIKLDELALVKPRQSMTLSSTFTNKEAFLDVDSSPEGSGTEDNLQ

SMILES	B-score
FC(F)(F)c1ccc2c3n(nc2c1)CCN=C3c1ccc(Cl)cc1	inactive
O=c1c2ccccc2nnn1CSc1nc2sc3c(c2c(=O)n1CC1CCCO1)CCC3 (configuration not stated)	-11.3 (active)
COc1ccccc1C(=O)Nc1ccccc1C(=O)Nc1ccccc1	inactive
O=C(O)CC1=C(Nc2ccccc2)C(=O)N(c2ccccc2)C1c1ccc(Cl)cc1 (configuration not stated)	-9.58 (active)
CCN(CC)CCn1c2c(c(SCC(=O)Nc3nc4ccccc4s3)nc1=O)CCCC2	inactive
O=C(OCC(=O)c1c[nH]c2ccccc12)c1cccc(O)c1	-7.81 (active)
COCCNC(=O)c1ccc(-n2c(SCc3cccnc3)nc3ccccc3c2=O)cc1	inactive
Cc1ccc(CNC(=O)C(=O)c2cn(CC(=O)N3CCCC3)c3ccccc23)cc1	inactive
O=C(c1ccncc1)N1CCN(S(=O)(=O)c2cc(C(F)(F)F)cc(C(F)(F)F)c2)CC1	inactive
O=S(=O)(NCCc1csc(-c2ccccc2)n1)c1cccnc1	inactive
COc1ccc(C(=O)NNC(=S)NC(=O)c2ccccc2[N+](=O)[O-])cc1	inactive
C/C(=N\OCC(=O)O)c1ccc(Cl)cc1	inactive
COC(=O)c1ccccc1NC(=O)CSc1nc2c(c(=O)[nH]1)CCC2	inactive
CN(C)c1ccc(C2N(C)C(=O)c3ccccc3N2C)cc1 (configuration not stated)	inactive
CS(=O)(=O)N(CC(=O)N1CCN(c2cccc(Cl)c2)CC1)c1ccccc1	inactive
O=C(NCCCN1CCCC1=O)c1ccc(S(=O)(=O)Nc2ccccc2)cc1	inactive
COc1ccc(Cl)cc1CSc1ncn[nH]1	inactive
Nc1cc(N2CCCCCC2)c2nonc2c1[N+](=O)[O-]	-7.12 (active)
Oc1c(Cl)cc(Cl)c(Cl)c1Cc1c(O)c(Cl)cc(Cl)c1Cl	-6.87 (active)
Cc1cccc(CSc2nnc(Cn3c(=O)sc4ccccc43)n2C)c1	inactive
C/C(=N\NC(=S)NCc1ccccc1)c1ccc(Cl)cc1	inactive
Cc1sc2ncnc(N3CCC(C(=O)Nc4nc5ccc(Cl)cc5s4)CC3)c2c1C	inactive
COc1ccc(/C=N/NC(=O)c2cc(-c3cccc(C)c3)nc3ccccc23)cc1O	inactive
CCN(CC)CCC(c1cc(OC)c(OC)c(OC)c1)c1c(OC)cc(OC)c2c(-c3ccccc3)cc(=O)oc12 (configuration not stated)	inactive
CCc1nc(C)cn1S(=O)(=O)c1cc([N+](=O)[O-])ccc1Cl	-5.38 (active)

SMILES	B-score
CN1CCN(NC(=O)c2ccc(S(=O)(=O)N3CCCCCC3)cc2)CC1	inactive
CCC(C(=O)N1CCOCC1)n1c(C(=O)OC)cc2occc21 (configuration not stated)	-6.51 (active)
Cc1ccc(C(=O)NNC(=O)C(C)Oc2ccc3ccccc3c2)o1 (configuration not stated)	inactive
COc1cccc(CC2(CO)CCCN(Cc3ccc(OC(F)F)cc3)C2)c1 (configuration not stated)	inactive
O=C(CN1CCOCC1)Nc1cccc([N+](=O)[O-])c1	inactive
O=C(O)c1ccc(N/N=C/c2cn(-c3ccccc3)nc2-c2cccs2)cc1	-5.81 (active)
COc1ccc(Cc2nnc(SCC(=O)Nc3ccc(C)c(Cl)c3)[nH]c2=O)cc1	inactive
CCN(CC(=O)NCc1ccc(Cl)cc1)C(=O)CSc1ccccc1	-5.83 (active)
CCc1nccn1S(=O)(=O)c1cccc([N+](=O)[O-])c1	inactive
O=C(/C=C/c1ccc([N+](=O)[O-])o1)NNC(=O)c1ccc(F)cc1	inactive
Cc1nn(CC(=O)NCC2CCCO2)c(=O)c2cc3ccccc3n12 (configuration not stated)	-5.7 (active)
COc1ccc(C(=NN)c2ccc(OC)cc2)cc1	inactive
CCN1C(=O)[C@@H]2[C@@H](c3ccc(-c4ccccc4)cc3)N3CCCC[C@@]3(C(=O)OC)[C@@H]2C1=O	inactive
Cc1cc(/C=C2/NC(=O)NC2=O)c(C)n1-c1cccnc1	inactive
COC(=O)c1ccc(SCc2ccccc2)nc1	inactive
NC(=O)c1ccsc1NC(=O)COC(=O)Cc1n[nH]c(=O)c2ccccc12	inactive
Cc1cc(C)c(S(=O)(=O)n2cc(C(C)C(N)C(=O)O)c3ccccc32)c(C)c1 (configuration not stated)	inactive
COc1ccc(-n2nnnc2SCC(=O)c2ccc(OC)c(OC)c2)cc1	inactive
CCCCCn1c(=O)[nH]c2cc(C(=O)NCCCN3CCCCC3C)ccc2c1=O (configuration not stated)	-6.4 (active)
CCN(CC(=O)Nc1cccc(S(=O)(=O)N2CCCCC2)c1)Cc1ccccc1	inactive
CCc1ccc(OC(C)C(=O)Nc2ccc(S(=O)(=O)Nc3cc(C)on3)cc2)cc1 (configuration not stated)	inactive
Cc1nc2sc3c(c2c(=O)n1NC(=O)CCl)CCCC3	inactive
Cn1cccc1/C=C1\SC(=S)N(NC(=O)c2ccc(Cl)cc2)C1=O	inactive
CC1(C)S[C@@H]2[C@H](NC(=O)COc3ccccc3)C(=O)N2C1C(=O)OCc1ccccc1 (some centres not stated)	inactive
Cc1ccc(NS(=O)(=O)c2ccc(F)cc2)nc1	inactive

SMILES	B-score
CNCC(O)c1ccc(O)c(O)c1 (configuration not stated)	-5.02 (active)
COCC(=O)Nc1c(C(=O)N2CCCC2)oc2ccccc12	inactive
CCOC(=O)C1C(c2ccc(Cl)cc2)NC(=S)NC1(O)C(F)(F)F (configuration not stated)	inactive
CN1CCCN(S(=O)(=O)c2ccc3c(c2)OCCO3)CC1	inactive
COc1ccc(Cl)cc1NC(=O)CN(C)C(=O)c1cc(-c2cccs2)nn1-c1ccccc1	inactive
CCCC[C@@H]1CN=C(N)N1CCc1cccc(F)c1	inactive
Cc1ccc(N2CC(C(=O)N3CCC4(CC3)CC(=O)c3ccccc3O4)CC2=O)cc1C (configuration not stated)	inactive
Cc1c(NC(=S)Nc2ccccc2)c(=O)n(-c2ccccc2)n1C	inactive
CN(CCC#N)c1ncnc2scc(-c3ccccc3)c12	-6.05 (active)
CC(C)Oc1ccc(S(=O)(=O)N2CCOCC2)cc1NC(=O)C1CSC2(C)CCC(=O)N12 (configuration not stated)	inactive
COc1ccc(/C=C(\C#N)C(=O)NCCCn2ccnc2)cc1	inactive
O=C(NNC(=S)NCc1ccco1)C(c1ccccc1)c1ccccc1	inactive
CCOc1cc(C(=O)Nc2ccc(S(=O)(=O)Nc3cnc4ccccc4n3)cc2)cc(OCC)c1OCC	inactive
O=C(O)C1C2C=CC(C2)C1C(=O)NCc1ccccc1 (configuration not stated)	inactive
O=C1c2cccc3cccc(c23)C(=O)N1CCCCCc1n[nH]c(=S)o1	-5.24 (active)
Cc1cc(NC(=O)Cn2nc(C(F)(F)F)c3c2CCCC3)no1	inactive
COc1ccc(N2CCN(S(=O)(=O)c3cc4c5c(c3)C(C)C(=O)N5CCC4)CC2)cc1 (configuration not stated)	inactive
CCc1ccc2c(c1)C(c1ccc([N+](=O)[O-])cc1)=NNC(c1ccccc1)=N2	inactive
Cc1ccc(NNC(=O)c2c(F)cccc2Cl)cc1Cl	inactive
CNC(=O)c1ccc2nc(NC(C)=O)sc2c1	inactive
CCCCn1c(N)c(N(CC(C)C)C(=O)c2ccc(Br)o2)c(=O)[nH]c1=O	inactive
Cc1ccc([C@@H]2CC=C(C(=O)O)[C@H](c3cccc(Cl)c3)N2S(=O)(=O)c2ccc(C)cc2)cc1	inactive
C/C(=N\Nc1ncc(Cl)cc1Cl)c1cccs1	inactive
Cc1ccc(S(=O)(=O)/N=C(/NC(=S)Nc2c(C)n(C)n(-c3ccccc3)c2=O)c2ccccc2)cc1	-6.35 (active)
Cc1ccc(SC(CC(=O)c2ccc(C(C)(C)C)cc2)C(=O)O)cc1 (configuration not stated)	-8.41 (active)

SMILES	B-score
COCCn1cnc2c1c(=O)n(Cc1ccc(Br)cc1)c(=O)n2Cc1ccccc1	inactive
Cc1ccc(CNC(=O)c2cc(-c3ccccc3C)n(CC3CC(c4cccc([N+](=O)[O-])c4)=NO3)n2)cc1 (configuration not stated)	inactive
Cc1ccc(C)c(-c2nnc(NC(=O)CS(=O)(=O)c3ccccc3)o2)c1	inactive
Cc1ccn2c(=O)c(NC(=O)c3cccc4ccccc34)c(C)nc2c1	inactive
O=c1c(Cl)c(NC2CC2)cnn1-c1ccccc1	inactive
CC(=O)NCC(O)c1ccc([N+](=O)[O-])cc1 (configuration not stated)	inactive
Cc1cccc(N(Cc2ccccc2)C(=O)c2cc(S(=O)(=O)N3CCOCC3)ccc2F)c1	inactive
O=C(CC1SC(N2CCCC2)=NC1=O)Nc1ccc(C(=O)NCCc2ccc(F)cc2)cc1 (configuration not stated)	inactive
Cc1cc(C)c(-c2c(O)c3ccccc3n(C)c2=O)c(C)c1	inactive
Cc1ccc(Cl)c(OCC(=O)N(C)CC(=O)Nc2ccc(N3CCOCC3)cc2)c1	inactive
Cc1ccccc1-n1nnc2c(=O)oc3ccccc3c21	-6.25 (active)
Cn1cc([N+](=O)[O-])c(C(=O)Nc2cnn(Cc3ccc(F)cc3)c2)n1	inactive
Cc1ccc(-c2nn(-c3ccccc3)cc2/C=C/C(=O)Nc2cccc(S(N)(=O)=O)c2)cc1	inactive
CCN(CC)C(=O)CC(c1ccc2c(c1)OCO2)c1c(OC)cc(OC)c2c(-c3ccccc3)cc(=O)oc12 (configuration not stated)	inactive
Cc1ccc(S(=O)(=O)N2CCOCC2)cc1C(=O)Nc1ccccc1N1CCCC1	inactive
CCN(CC)CCn1c2c(c(SCC(=O)Nc3ccc(C(C)C)cc3)nc1=O)CCC2	inactive
CCN(C(=O)CSc1ncnc2c1cnn2-c1ccccc1)C1CCS(=O)(=O)C1 (configuration not stated)	inactive
COc1ccc2c(c1)SC(C)CC2=O (configuration not stated)	inactive
Nc1nc(NCC(=O)O)nc(N2CCCCCC2)c1[N+](=O)[O-]	inactive
CCCCCCCNC(=O)C1(CC2CC(c3cccc(Br)c3)=NO2)CCN(C(=O)c2cc(OCC)c(OCC)c(OCC)c2)CC1 (configuration not stated)	inactive
O=C(CSC1=NS(=O)(=O)c2cc(F)ccc2N1)Nc1ccccc1F	inactive
COc1ccc(S(=O)(=O)N2CCN(C(=O)NC3CCCCC3)CC2)cc1	-6.98 (active)

Source: PubChem BioAssay AID488975 (Johns Hopkins Ion Channel Center, 2010)
